The whole screen tested about 5,500 compounds, of which about 2,000 (36%) were called active. Roughly 18% stayed inconclusive and do not appear here. Rule as the data show it: active = normalized growth mostly below about 0.91 (no sharp cut-off); inconclusive = no clear call, values can overlap the other calls; inactive = mostly above about 0.92. This is one part of the list.
Assay: chemical genetic growth profiling, strain panel (AID 1159580);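 also: tested at 20 µM; growth read once vehicle control cultures reached saturation at 30 °C; 1 = growth at the plate median or of vehicle wells; lower values mean less growth of the strain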
Details: S. cerevisiae deletion strains, growth OD

Measured: normalized growth

CC(=O)N1CCN(c2ccc(OC[C@H]3CO[C@](Cn4ccnc4)(c4ccc(Cl)cc4Cl)O3)cc2)CC1
active: locus YAL013W, strain DEP1, active compounds read low 0.0911 | locus YAL040C, strain CLN3, active compounds read low 0.208 | locus YCL061C, strain MRC1 (second series), active compounds read low 0.0612 | locus YDR363W, strain ESC2, active compounds read low 0.103 | locus YER002W, strain NOP16, active compounds read low 0.137 | locus YGR078C, strain PAC10, active compounds read low 0.139 | locus YGR229C, strain SMI1, active compounds read low 0.0746 | locus YJR075W, strain HOC1, active compounds read low 0.0931 | locus YMR263W, strain SAP30, active compounds read low 0.588 | locus YNL128W, strain TEP1, active compounds read low 0.16 | locus YNL153C, strain GIM3, active compounds read low 0.14 | locus YNL175C, strain NOP13, active compounds read low 0.133 | locus YNL197C, strain WHI3, active compounds read low 0.147 | locus YNL224C, strain SQS1, active compounds read low 0.18 | locus YNL322C, strain KRE1, active compounds read low 0.0931 | locus YOR083W, strain WHI5 (second series), active compounds read low 0.175 | locus YPL055C, strain LGE1, active compounds read low 0.104

CCC(C)n1ncn(-c2ccc(N3CCN(c4ccc(OC[C@H]5CO[C@](Cn6cncn6)(c6ccc(Cl)cc6Cl)O5)cc4)CC3)cc2)c1=O (stereo not given in full)
active: locus YHR030C, strain SLT2, active compounds read low 0.104 | locus YHR079C, strain IRE1, active compounds read low 0.19 | locus YJL095W, strain BCK1, active compounds read low 0.112 | locus YJR066W, strain TOR1, active compounds read low 0.0832 | locus YLR113W, strain HOG1, active compounds read low 0.187 | locus YNL183C, strain NPR1, active compounds read low 0.183 | locus YOR231W, strain MKK1, active compounds read low 0.177 | locus YPL256C, strain CLN2, active compounds read low 0.188

Reference: PubChem BioAssay AID1159580 (chemical genetic matrix, 2015)
